Laboratory results: PubChem BioAssay (EPA / NIEHS)
Activity calls are given as the source filed them. How the source made its calls: active means hit-call score of the fitted dose curve at least 0.9, where 1 is the maximum; inconclusive means response in the unintended direction; inactive means score below 0.9.

These compounds were tested on SERPINA7 (gene 6906) (assay: CCTE_GLTED_hTBG: CCTE's human Thyroxine-binding Globulin (TBG) Inhibition Assay, Great Lakes Toxicology and Ecology Division (GLTED) Lab (AID 2284343);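 further: active chemicals lower fluorescence versus DMSO baseline by displacing probe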).
Method in brief: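 hTBG + test chem, 2 h; ANSA probe displacement; fluorescence readout ex380/em475; DMSO = neg ctrl/baseline; cell-free.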

**Q.** Which AC50 does the source give for `O=C1c2c(O)cccc2Cc2cccc(O)c21` here?
**A.** 41.1 µM (active)

**Q.** Which AC50 does the source give for `O=C(Oc1ccccc1)c1cccc(C(=O)Oc2ccccc2)c1` here?
**A.** 9.91 µM (active)

**Q.** For `CCCCCCCCCCCCCCOS(=O)(=O)O`, which AC50 is on record?
**A.** 27.7 µM (active)

**Q.** With `CCCCc1nc2cccnc2n1Cc1ccc(-c2ccccc2-c2nnn[nH]2)cc1` as the compound, how does the AC50 read?
**A.** 33.7 µM (active)

**Q.** How did the AC50 turn out when `CC(=O)CC(c1ccccc1)c1c(O)c2ccccc2oc1=O` (stereo not given) was run?
**A.** 37.9 µM (active)

**Q.** With `O=C1OC(c2ccc(O)cc2)(c2ccc(O)cc2)c2ccccc21` as the compound, how does the AC50 read?
**A.** 3.3 µM (active)

**Q.** `Cc1ccc(C(C)(C)C)c(O)c1` was tested. Which AC50 did it give?
**A.** 26.7 µM (active)

**Q.** For `Cc1cc(Cc2ccc(N)c(C)c2)ccc1N`, which AC50 is on record?
**A.** 24 µM (active)

**Q.** `Cc1c(C)c2c(c(C)c1O)CCC(C)(COc1ccc(CC3SC(=O)NC3=O)cc1)O2` (stereo not given) was tested. Which AC50 did it give?
**A.** 8.3 µM (active)

**Q.** For `O=C1NC(=O)C(c2ccccc2)(c2ccccc2)N1`, which AC50 is on record?
**A.** 17.4 µM (active)

**Q.** How did the AC50 turn out when `O=C(O)c1[nH]n(-c2ccc(S(=O)(=O)O)cc2)c(=O)c1N=Nc1ccc(S(=O)(=O)O)cc1` was run?
**A.** 27.1 µM (active)

**Q.** With `O=Cc1ccccc1C=O` as the compound, how does the AC50 read?
**A.** 8.72 µM (active)

**Q.** `CCC(C)N(C)C(=O)c1cc2ccccc2c(-c2ccccc2Cl)n1` (stereo not given) was tested. Which AC50 did it give?
**A.** 38.1 µM (active)

**Q.** For `S=c1[nH]c2ccccc2s1`, which AC50 is on record?
**A.** 36.4 µM (active)

**Q.** How did the AC50 turn out when `CCCCCCC(C=O)=Cc1ccccc1` was run?
**A.** 21.5 µM (active)
